The record followed here is PubChem BioAssay (EPA / NIEHS).

Settings in all cases: mRNA level, 48 h; actives raise or lower the signal
Read-out in assay [1]: DNA damage-inducible transcript 3 (DDIT3), DDIT3 (gene 1649)
The assay can be described thus: LTEA_HepaRG_DDIT3: Life Technologies and Expression Analysis (LTEA) Assay for DNA damage-inducible transcript 3 (DDIT3) using HepaRG (AID 2283488). The gist of the method:
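Eight-point concentration-response (100 uM highest, half-log dilutions) in HepaRG, 48 h, duplicate wells. Endpoint: qRT-PCR mRNA, normalized (ACTB, GAPDH, POLR2A), bidirectional fitting with DMSO as baseline.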

Read-out in assay [2]: Pro-epidermal growth factor (Homo sapiens) (UniProt P01133)
In words: LTEA_HepaRG_EGF: Life Technologies and Expression Analysis (LTEA) Assay for Epidermal growth factor (EGF) using HepaRG (AID 2283489). Summed up: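 HepaRG, 48 h dosing, 100 uM top, half-log x8, 0.5% DMSO. Readout: TaqMan qRT-PCR (Fluidigm array), housekeeping-normalized. Gain or loss of signal fit vs DMSO.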

Read-out in assay [3]: Early growth response protein 1 (EGR1) transcription factor, EGR1 (gene 1958)
In words: LTEA_HepaRG_EGR1: Life Technologies and Expression Analysis (LTEA) Assay for Early growth response protein 1 (EGR1) transcription factor using HepaRG (AID 2283490). The gist of the method: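 HepaRG, 48 h exposure, 8-pt half-log series from 100 uM, 0.5% DMSO vehicle; EGR1 transcript by TaqMan qRT-PCR (Fluidigm array), housekeeping-normalized; bidirectional fit relative to DMSO baseline.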

Read-out in assay [4]: Ezrin (EZR), EZR (gene 7430)
In words: LTEA_HepaRG_EZR: Life Technologies and Expression Analysis (LTEA) Assay for Ezrin (EZR) using HepaRG (AID 2283491). Summed up: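 Differentiated human HepaRG cells, 48 h after plating, were exposed in serum-free induction medium for 48 hours to eight half-log concentrations up to 100 uM in 0.5% DMSO. EZR mRNA was measured by TaqMan qRT-PCR, normalized to ACTB, GAPDH and POLR2A, and fitted bidirectionally against DMSO.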

Read-out in a further assay: CYP2C9 (gene 1559)
The assay can be described thus: LTEA_HepaRG_CYP2C9: Life Technologies and Expression Analysis (LTEA) Assay for CYP2C9 using HepaRG (AID 2283484). Summed up: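 HepaRG, 48 h dosing, 8-pt half-log series, top 100 uM, 0.5% DMSO vehicle. Read-out: CYP2C9 transcript by TaqMan qRT-PCR, housekeeping-normalized (ACTB/GAPDH/POLR2A). Gain or loss fitted vs DMSO baseline.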

Read-out in a further assay: CYP4A11 (gene 1579)
In words: LTEA_HepaRG_CYP4A11: Life Technologies and Expression Analysis (LTEA) Assay for CYP4A11 using HepaRG (AID 2283486). The gist of the method: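 HepaRG, 48 h chem exposure, 8 conc (100 uM top, half-log), 0.5% DMSO vehicle; qRT-PCR readout, housekeeping-gene normalized; bidirectional curve fit vs DMSO baseline.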

Read-out in assay [5]: Cytochrome P450 3A4 (Homo sapiens) (UniProt P08684)
The assay can be described thus: LTEA_HepaRG_CYP3A4: Life Technologies and Expression Analysis (LTEA) Assay for CYP3A4 using HepaRG (AID 2283487). Summed up: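 Differentiated HepaRG cells in serum-free induction medium exposed in duplicate for 48 h to 8 half-log concentrations up to 100 uM in 0.5% DMSO. CYP3A4 mRNA measured by qRT-PCR normalized to ACTB, GAPDH and POLR2A; bidirectional fit versus DMSO.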

Read-out in assay [6]: Cytochrome P450 3A7 (Homo sapiens) (UniProt P24462)
The assay can be described thus: LTEA_HepaRG_CYP3A7: Life Technologies and Expression Analysis (LTEA) Assay for CYP3A7 using HepaRG (AID 2283492). Summed up:
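Human HepaRG liver cells, 48 h post-plating, switched to serum-free induction medium and exposed in duplicate for 48 h. Dosing: 100 uM top, half-log dilutions, 8 points, 0.5% DMSO vehicle. Read-out: CYP3A7 mRNA, gain or loss fitted against DMSO baseline.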

Read-out in a further assay: CYP3A5 (gene 1577)
In words: LTEA_HepaRG_CYP3A5: Life Technologies and Expression Analysis (LTEA) Assay for CYP3A5 using HepaRG (AID 2283493). The gist of the method: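 Readout was CYP3A5 mRNA by qRT-PCR. HepaRG cultures were exposed for 48 h in serum-free induction medium to chemicals at up to 100 uM, and responses were fitted in both directions relative to DMSO vehicle.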

The source made the active and inactive calls. The calls were made as follows: active = hit-call score of the fitted dose curve at least 0.9, where 1 is the maximum; inactive = score below 0.9.

Sequence of Cytochrome P450 3A7 (Homo sapiens) (P24462 whole entry, looked up): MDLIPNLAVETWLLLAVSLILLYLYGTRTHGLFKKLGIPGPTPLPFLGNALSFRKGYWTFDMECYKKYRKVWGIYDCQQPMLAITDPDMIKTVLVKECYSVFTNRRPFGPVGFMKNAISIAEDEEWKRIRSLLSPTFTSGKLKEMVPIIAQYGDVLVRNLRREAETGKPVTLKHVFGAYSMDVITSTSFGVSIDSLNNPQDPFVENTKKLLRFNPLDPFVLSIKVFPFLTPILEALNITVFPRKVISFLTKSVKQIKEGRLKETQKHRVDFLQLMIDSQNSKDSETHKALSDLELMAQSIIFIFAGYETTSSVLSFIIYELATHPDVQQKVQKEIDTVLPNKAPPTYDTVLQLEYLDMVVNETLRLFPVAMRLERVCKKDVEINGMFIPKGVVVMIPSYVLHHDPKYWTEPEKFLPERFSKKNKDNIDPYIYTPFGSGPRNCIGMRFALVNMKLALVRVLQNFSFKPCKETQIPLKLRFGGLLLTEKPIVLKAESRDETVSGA
Sequence of Cytochrome P450 3A4 (Homo sapiens) (P08684 whole entry, looked up): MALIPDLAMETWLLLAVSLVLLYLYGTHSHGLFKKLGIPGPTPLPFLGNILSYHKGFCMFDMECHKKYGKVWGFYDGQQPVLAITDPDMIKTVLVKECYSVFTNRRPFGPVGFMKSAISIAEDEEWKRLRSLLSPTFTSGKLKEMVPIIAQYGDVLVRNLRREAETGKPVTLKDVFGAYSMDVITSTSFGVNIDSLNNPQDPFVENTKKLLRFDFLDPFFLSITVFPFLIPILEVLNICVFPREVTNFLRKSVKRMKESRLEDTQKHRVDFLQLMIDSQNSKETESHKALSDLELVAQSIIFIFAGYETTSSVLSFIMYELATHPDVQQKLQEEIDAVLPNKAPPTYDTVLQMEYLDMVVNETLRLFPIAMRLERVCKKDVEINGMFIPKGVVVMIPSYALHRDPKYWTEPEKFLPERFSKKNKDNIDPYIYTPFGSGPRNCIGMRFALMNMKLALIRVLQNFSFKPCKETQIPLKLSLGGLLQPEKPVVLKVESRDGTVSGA

`Cc1ccc(O)cc1C`: the outcome in assay [1], in assay [2], in assay [3] and in [4] was inactive.
For `O=P1(N(CCCl)CCCl)NCCCO1` (stereo not given), the compound was classed as inactive (with CYP2C9 (gene 1559); with CYP4A11 (gene 1579); in assay [5]; in [1]; in assay [2]; in [3]). Moreover, the outcome (in assay [4]; in assay [6]; with CYP3A5 (gene 1577)) was inactive.
On to `OCC1CO1` (stereo not given), for which the outcome (in the assay with CYP2C9 (gene 1559); in the assay with CYP4A11 (gene 1579); in assay [5]; in assay [1]; in assay [2]; in assay [3]) was inactive. Moreover, the result (in assay [4]; in assay [6]; in the assay with CYP3A5 (gene 1577)) was inactive.
Regarding `CCC1(c2ccccc2)C(=O)N=C(O)NC1=O` (stereo not given), the compound was called inactive (in the assay with CYP2C9 (gene 1559); in assay [1]; in [2]; in assay [3]; in [4]; with CYP3A5 (gene 1577)). Also, the half-maximal activity concentration (AC50) was 50 µM (active) in assay [5] and 41.3 µM (active) in assay [6].
Turning to `CC(C)(C)OOC(C)(C)C`, the compound was called inactive (with CYP2C9 (gene 1559); in the assay with CYP4A11 (gene 1579); in assay [5]; in assay [1]; in assay [2]; in assay [3]). In addition, the compound was classed as inactive (in assay [4]; in assay [6]; with CYP3A5 (gene 1577)).
As to `CC(Cl)(Cl)C(=O)O`, the result (with CYP2C9 (gene 1559); in the assay with CYP4A11 (gene 1579); in assay [5]; in assay [1]; in [2]; in assay [3]) was inactive. In addition, the call (in [4]; in assay [6]; with CYP3A5 (gene 1577)) was inactive.
`O=[N+]([O-])c1ccccc1`: the call (in the assay with CYP2C9 (gene 1559); with CYP4A11 (gene 1579); in [5]; in [1]; in assay [3]; in [4]) was inactive. Further, the compound was classed as inactive (in assay [6]; with CYP3A5 (gene 1577)).
In the case of `c1ccc2c(c1)Nc1ccccc1S2`, the call (with CYP2C9 (gene 1559); with CYP4A11 (gene 1579); in assay [5]; in [1]; in assay [2]; in assay [3]) was inactive. Further, the result (in assay [4]; in [6]; with CYP3A5 (gene 1577)) was inactive.
As to `Cc1ccc([N+](=O)[O-])cc1C`, the call (with CYP2C9 (gene 1559); with CYP4A11 (gene 1579); in [5]; in assay [1]; in assay [2]; in assay [3]) was inactive. The result (in [4]; in assay [6]; with CYP3A5 (gene 1577)) was inactive.
Regarding `O=C(O)C1C(C(=O)O)C2(Cl)C(Cl)=C(Cl)C1(Cl)C2(Cl)Cl` (stereo not given), the outcome (with CYP2C9 (gene 1559); with CYP4A11 (gene 1579); in assay [5]; in [1]; in assay [2]; in [3]) was inactive. Also, the outcome (in assay [4]; in [6]; with CYP3A5 (gene 1577)) was inactive.
`O=P(Oc1ccccc1)(Oc1ccccc1)Oc1ccccc1`: the outcome (in the assay with CYP2C9 (gene 1559); in assay [2]; in [3]; in assay [4]) was inactive. For the same compound, the AC50 is 3.44 µM (active) in assay [5], 75.4 µM (active) in [1] and 12.6 µM (active) in [6].
Consider `CN(C)C(=O)Cl`, for which the compound was called inactive (with CYP2C9 (gene 1559); in the assay with CYP4A11 (gene 1579); in assay [5]; in assay [1]; in assay [2]; in assay [3]). Besides, the outcome (in [4]; in assay [6]; with CYP3A5 (gene 1577)) was inactive.
Regarding `CCCCN(CCCC)N=O`, the compound was classed as inactive (in the assay with CYP2C9 (gene 1559); with CYP4A11 (gene 1579); in assay [5]; in assay [1]; in assay [2]; in [3]). The result (in [4]; in assay [6]; in the assay with CYP3A5 (gene 1577)) was inactive.
Take `c1nc[nH]n1`: the outcome (with CYP2C9 (gene 1559); with CYP4A11 (gene 1579); in assay [5]; in assay [1]; in assay [2]; in assay [4]) was inactive. The result (in assay [6]; with CYP3A5 (gene 1577)) was inactive. Besides, the AC50 in [3] was 0.109 µM (active).
As for `CC(Cc1ccc(OCC(=O)O)cc1)NCC(O)c1csc(C(F)(F)F)n1` (stereo not given), the outcome (with CYP2C9 (gene 1559); with CYP4A11 (gene 1579); in assay [5]; in [2]; in assay [3]; in assay [4]) was inactive. The call (in assay [6]; in the assay with CYP3A5 (gene 1577)) was inactive.
Regarding `CC(C)(C)c1ccc(O)cc1`, the call in [1], in assay [2], in assay [3] and in [4] was inactive.
Consider `c1ccc(OP(Oc2ccccc2)Oc2ccccc2)cc1`, for which the call (with CYP2C9 (gene 1559); in the assay with CYP4A11 (gene 1579); in assay [5]; in assay [1]; in assay [2]; in assay [3]) was inactive. For the same compound, the result (in assay [4]; in [6]; in the assay with CYP3A5 (gene 1577)) was inactive.
For the compound `Cc1cccc(N)c1`, the call (with CYP2C9 (gene 1559); with CYP4A11 (gene 1579); in assay [5]; in assay [1]; in assay [3]; in assay [4]) was inactive. For the same compound, the call (in assay [6]; with CYP3A5 (gene 1577)) was inactive.
`Nc1ccc(Cl)cc1`: the compound was classed as inactive (in the assay with CYP2C9 (gene 1559); with CYP4A11 (gene 1579); in assay [5]; in assay [1]; in assay [2]; in assay [3]). The compound was classed as inactive (in assay [4]; in assay [6]; in the assay with CYP3A5 (gene 1577)).
For `CCNc1nc(Cl)nc(NC(C)(C)C)n1`, the compound was called inactive (with CYP2C9 (gene 1559); in assay [1]; in assay [2]; in assay [3]; in assay [4]; in assay [6]). Moreover, the call with CYP3A5 (gene 1577) was inactive. Besides, the values for the AC50 (in the assay with CYP4A11 (gene 1579); in assay [5]) were 9.92 µM (active) and 2.11 µM (active), respectively.
As to `Cc1ccc(N)cc1N`, the call (with CYP2C9 (gene 1559); in the assay with CYP4A11 (gene 1579); in assay [5]; in assay [1]; in assay [2]; in [3]) was inactive. The call (in assay [4]; in assay [6]; in the assay with CYP3A5 (gene 1577)) was inactive.
Turning to `COCCOCCO`, the outcome (in the assay with CYP2C9 (gene 1559); with CYP4A11 (gene 1579); in assay [1]; in [2]; in [3]; in assay [4]) was inactive. Further, the call with CYP3A5 (gene 1577) was inactive.

What is called AC50 is the concentration at which the activity in the assay is half-maximal.
